Screening data: PubChem, several laboratories
FAS-TE inh: blocks the thioesterase domain of human fatty acid synthase; actives 0.67% (n = 360,000); P49327; inhibition, % at 15 µM; AID 602261; recombinant FAS-TE, OMFH fluorogenic substrate, fluorescence endpoint;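 active means compounds whose normalised, plate-corrected inhibition of enzyme fluorescence in the single-dose primary screen is 50% or more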
H9c2 TAG inh: triacylglycerol accumulation inhibition; H9c2 cells, Nile Red lipid (TAG) fluorescence; cells loaded with 200 µM oleic acid; inhibition, % at 12.5 µM; actives 0.66% (n = 230,000);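 active means pattern-corrected inhibition of lipid staining of at least 50% with the nuclear-stain viability signal not falling by more than 50%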
Cardio protect: modulators protecting cardiomyocytes from myocardial damage; protection from H2O2 cell death, % at 20 µM; AID 588492; actives 0.63% (n = 360,000); H9c2 cardiomyocytes, H2O2 injury protection, ATPLite, 2 h;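 active means compounds giving at least 50% protection of heart cells from peroxide-induced death in the single-dose screen, raw or plate-pattern-corrected value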
beta cell repl: MIN6 beta-cell proliferation induction; MIN6 cells proliferation, ATPlite luminescence, 48 h; cells starved in 0.2% serum; 100% = growth in 10% serum; proliferation, % at 10 µM; actives 0.29% (n = 330,000);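 active means compounds whose signal lies at least 3.5 SD above the mean of all wells on their plate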
aDG glyco up: increases alpha dystroglycan glycosylation | Pro5-aDG cells, alpha-DG glycosylation AlphaScreen (IIH6); 0% Pro5, 100% B10-LARGE cell signal | activation, % at 10 µM | actives 0.22% (n = 360,000) | AID 624168;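 active means activation of at least 8% versus controls, or a plate z-score of at least 8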;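 further: Pro5 are CHO cells carrying HIG-tagged alpha-DG that lacks glycosylation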
Calpain2 inh: calpain II (pig) inhibition; purified calpain II, fluorogenic peptide substrate, 30 min; inhibition, % at 16 µM; actives 0.37% (n = 220,000);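 active means inhibition above about 50%, limit read from the data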
Of the large screens only hits and unclear results are named; the others gave an inactive call. Only some compounds are listed: those with a hit (about 2.3% of all), similar ones and a draw of the others.

CC1(C)CC(=O)C2=C(C1)Nc1ccccc1S2	none
O=C(CCCN1C(=O)/C(=C/c2ccccc2Cl)SC1=S)NNC(=O)c1ccccc1	none (no result: H9c2 TAG inh)
COc1ccc(-c2[nH]ncc2-c2ccc(Cl)cc2)c(O)c1	none (no result: H9c2 TAG inh)
O=C(N/N=C/c1cc(Cl)cc([N+](=O)[O-])c1O)c1ccccc1NS(=O)(=O)c1cccs1	Cardio protect 49.9
O=C(Cc1ccc(S(=O)(=O)N2CCOCC2)s1)Nc1ccc(S(=O)(=O)N2CCCCC2)cc1	none (no result: Calpain2 inh)
O=C(/C=C/c1cccc([N+](=O)[O-])c1)Nc1cccc(NC(=O)c2cccs2)c1	Cardio protect 81.2 (no result: H9c2 TAG inh)
CN1CCN(S(=O)(=O)c2cccc(C(=O)Oc3ccccc3Cl)c2)CC1	none (no result: Calpain2 inh)
NS(=O)(=O)c1cc(Cl)c(NC(=O)COC(=O)c2ccccn2)c(Cl)c1	none (no result: Calpain2 inh)
CC(OC(=O)c1cc(-c2cccnc2)nc2ccccc12)C(=O)Nc1ccc2ccccc2c1 (centres undefined)	Cardio protect 67 (no result: H9c2 TAG inh)
CCS(=O)(=O)NCC(c1cccnc1)N1CCN(c2ccccc2)CC1 (centres undefined)	none
COc1ccc(CCNC(=O)c2cc3c(C)nccc3[nH]c2=O)cc1OC	Cardio protect 76
CC(=O)Nc1cccc(-c2cc(NC=O)c3ncc(-c4cccc(C(C)=O)c4)n3c2)c1	Cardio protect 71.0 (no result: beta cell repl, Calpain2 inh)
Cc1ccc(NC(=O)NC2=N/C(=C(/C#N)C(=O)N3CCCC3)c3ccccc32)cc1	Cardio protect 70 (no result: Calpain2 inh)
CC(C)c1cc(Cn2c3ccccc3c(=O)n2C(C)CBr)on1 (centres undefined)	none (no result: H9c2 TAG inh, beta cell repl, Calpain2 inh)
O=C(N/N=C/c1cc(Cl)cc(Cl)c1O)c1ccncc1	H9c2 TAG inh 65, Cardio protect 50
CCOC(=O)c1c2c(n(-c3ccc(OC)cc3)c1C)C(=O)C(=O)c1ccccc1-2	H9c2 TAG inh 71 (no result: beta cell repl, Calpain2 inh)
COc1cccc(-c2cnc3c(NC=O)cc(-c4cccc(NC(C)=O)c4)cn23)c1	Cardio protect 64.4 (no result: beta cell repl, Calpain2 inh)
C=C1C(=O)O[C@@]23[C@H]1CC[C@@H](C)[C@@H]2CC[C@@]1(C)O[C@@H]31	none (no result: Calpain2 inh)
O=C(Oc1ccc(Cl)c2cccnc12)c1cccc([N+](=O)[O-])c1	Cardio protect 64.2
CCCCS(=O)(=O)/C=C\C=C/S(=O)(=O)CCCC	H9c2 TAG inh 87.9
CC(C)CC(c1nnnn1C1CCCC1)N1CCC(C(N)=O)CC1 (centres undefined)	Calpain2 inh 51
COc1ccccc1CNc1ncc(-c2ccccc2)n1C	none (no result: Calpain2 inh)
Cc1sc2nc(-c3ccco3)oc(=O)c2c1C	none
Cn1c(NC(=O)/C=C\c2ccccc2)cc(=O)n(C)c1=O	Calpain2 inh 64
COc1cc(/C=N/NC(=O)c2ccncc2)ccc1OC(C)=O	none (no result: H9c2 TAG inh, Calpain2 inh)
O=S(=O)(c1ccc(Cl)cc1)c1cc(O)ccc1O	Cardio protect 56 (no result: H9c2 TAG inh, Calpain2 inh)
COc1ccccc1NC(=O)C(=O)NCCC1CCCCN1S(=O)(=O)c1cccs1 (centres undefined)	none (no result: Calpain2 inh)
Oc1c(Cl)cc(Cl)cc1/C=N/Nc1ncc(Br)cn1	Cardio protect 59
COc1ccc(/C=C/C(=O)N2CCN(C)CC2)cc1OC	none (no result: Calpain2 inh)
Cc1[nH]n(-c2ccccc2)c(=O)c1/C=N/N1C(=O)c2ccc3c4c(ccc(c24)C1=O)CC3	Cardio protect 65.2 (no result: H9c2 TAG inh)
CC(=O)C[C@@H]1OC[C@H](Cc2ccccc2)N1S(=O)(=O)c1ccc(C)cc1	none (no result: FAS-TE inh, H9c2 TAG inh, Cardio protect, beta cell repl, Calpain2 inh)
CCN(CC)S(=O)(=O)c1ccc(C)c(NC(=S)NNC(=O)C2CC2)c1	Calpain2 inh 76 (no result: H9c2 TAG inh)
COCCCNc1nc2cc(OC)c(OC)cc2c2nc(-c3ccccc3)nn12	Cardio protect 56.4 (no result: H9c2 TAG inh, Calpain2 inh)
Cc1ccc([C@@H]2CC=C(C(=O)O)[C@H](c3ccc(C(C)(C)C)cc3)N2S(=O)(=O)c2ccc(C)cc2)cc1	none (no result: Calpain2 inh)
CSCCC(NC(=O)COc1ccccc1)C(=O)N1CCCC(C(F)(F)F)C1 (centres undefined)	none (no result: Calpain2 inh)
COc1cc(-c2nnc(-c3ccc(N4CCOCC4)cc3)o2)cc(OC)c1OC	Cardio protect 53.1 (no result: Calpain2 inh)
NNC(=O)c1ccccc1CO	none (no result: FAS-TE inh, H9c2 TAG inh, Cardio protect, aDG glyco up, Calpain2 inh)
O=C(/C=C/c1cccc([N+](=O)[O-])c1)Nc1cccc(NC(=O)c2ccco2)c1	none (no result: H9c2 TAG inh)
CCOC(=O)N1CCc2c(sc3c2c(=O)n(Cc2ccccc2)c(=O)n3CC(=O)NCCOC)C1	Calpain2 inh 58
COc1cc(NC(=O)c2ccc([N+](=O)[O-])o2)ccc1NC(=O)c1cccs1	none
COc1ccc(-c2nn(-c3ccccc3)cc2C=O)cc1[N+](=O)[O-]	none (no result: H9c2 TAG inh, Calpain2 inh)
O=C(CSc1ncnc2ccccc12)Nc1cccc(S(=O)(=O)N2CCOCC2)c1	none (no result: H9c2 TAG inh)
COc1ccc(C(=O)N/N=C(\N)c2cc3ccccc3oc2=O)cc1	none (no result: H9c2 TAG inh, Calpain2 inh)
CCCCn1nnnc1C(c1cc2ccccc2o1)N(CCC#N)Cc1ccccc1 (centres undefined)	none (no result: H9c2 TAG inh, Cardio protect, beta cell repl, Calpain2 inh)
O=c1[nH]c(N2CCN(c3ccccc3)CC2)nc2c1CCC2	Cardio protect 50.7
CC(C)(C)OC(=O)NCCCC[C@H](NC(=O)c1[nH]cnc1C(=O)Nc1ccc(Cl)cc1)C(=O)OC(C)(C)C	FAS-TE inh 76
COc1cccc(/C=N/NC(=O)c2[nH]c(C)c(C(=O)N/N=C/c3cccc(OC)c3)c2C)c1	Cardio protect 56 (no result: H9c2 TAG inh)
COc1ccc(C(=O)N/C(=C\c2cn(S(=O)(=O)N(C)C)c3ccccc23)C(=O)N2CCN(C)CC2)cc1OC	none (no result: beta cell repl, Calpain2 inh)
O=C(NNC(=S)Nc1ccccc1)c1cc(-c2cccnc2)nc2ccccc12	none
Cc1ccc(C(=O)NC(C)CCc2ccccc2)cc1[N+](=O)[O-] (centres undefined)	FAS-TE inh 74.5
Cc1ccnc(NC(=O)c2ccc([N+](=O)[O-])s2)c1	aDG glyco up 8.4 (no result: Calpain2 inh)
O=C(Nc1ccc(Cl)c(Cl)c1)Nc1nnc(-c2ccncc2)s1	Calpain2 inh 102 (no result: H9c2 TAG inh, beta cell repl)
COc1cccc(Cn2cc(C)cc(NC(=O)NCc3ccccc3)c2=O)c1	none (no result: Calpain2 inh)
CC(=O)c1cccc(-c2cnc3c(NC=O)cc(-c4ccccc4)cn23)c1	none (no result: beta cell repl, Calpain2 inh)
CC(C)c1onc(C(=O)Nc2cccnc2Cl)c1[N+](=O)[O-]	Calpain2 inh 56
C[C@H]1CN([C@@H](C)CO)C(=O)Cc2cc(NC(=O)CCC(F)(F)F)ccc2O[C@H]1CN(C)S(=O)(=O)c1ccc(F)cc1	none (no result: H9c2 TAG inh, Calpain2 inh)
COc1ccc(/C=N/NC(=O)c2cccnc2)cc1CSc1nc2ccccc2s1	Cardio protect 58 (no result: H9c2 TAG inh)
O=[N+]([O-])c1ccc(Nc2nc(N/N=C/c3cccc(F)c3)nc(N3CCCC3)n2)cc1	Cardio protect 84 (no result: H9c2 TAG inh)
